# Activity calls are given as the source filed them.
# Tests used:
# [1] = system: Human papillomavirus type 1a protein E7 (residues 44-93); experiment: HPV1a E7 fragment binders on microarrays, primary screen, biochemical, small-molecule microarray, residues 44-93, 635 nm fluorescence (AID 1108); settings: small-molecule microarray binding, fluorescence 635 nm; higher = more signal;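 also: E7 fragment applied at 1 µg/mL in TBST for 1 h at 4 C; score combines spot fluorescence with its signal to noise ratio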
# [2] = modulators of HCV replicon luciferase signal, primary screen, HCV replication inhibitor project, Huh7 cells, luciferase reporter (AID 1109); settings: 48 h, higher = more signal;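 also: huh7 hepatoma cells harbouring a luciferase neomycin HCV replicon reporter; luciferase luminescence as measure of HCV replicon replication; test concentration not given here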
# [3] = target: Left-right determination factor 2 (Homo sapiens) (UniProt O00292); experiment: LEFTY2 binders on small-molecule microarrays, primary screen, biochemical, small-molecule microarray, 635 nm fluorescence scan (AID 1110); settings: LEFTY2 binding, higher = more signal
# [4] = target: Calmodulin-1 (Homo sapiens) (UniProt P0DP23); experiment: CALM1 binders on microarrays, EGTA buffer, profiling panel, biochemical, small-molecule microarray, Cy5-labelled CALM1 (AID 1111); settings: Cy5-CALM1 binding fluorescence, higher = more signal;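 also: labelled calmodulin applied in Tris saline Tween buffer holding calcium plus EGTA and DTT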
# [5] = target: Calmodulin-1 (Homo sapiens) (UniProt P0DP23); experiment: calcium-bound CALM1 binders on microarrays, profiling panel, artefact control for SMM control-protein annotation, biochemical, small-molecule microarray, Cy5-labelled CALM1, plus calcium (AID 1112); settings: Cy5-CALM1 binding fluorescence, higher = more signal;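 also: score merges spot fluorescence with signal to noise from triplicate slides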
# [6] = small-molecule microarray binders of probe aWnt5a, primary screen, biochemical, biotinylated probe, 635/667 nm fluorescence (AID 1113); settings: higher = more signal;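 also: score merges 667 nm fluorescence intensity with signal-to-noise per printed feature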
# [7] = small-molecule microarray binders of probe aShh, primary screen, biochemical, biotinylated probe, 635/667 nm fluorescence (AID 1114); settings: higher = more signal;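 also: probe is biotin-labelled aShh protein from a stem cell growth factor screen; measures binding of labelled protein to compounds printed on the slide; score merges feature fluorescence at 667 nm with signal-to-noise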
# [8] = small-molecule microarray binders of probe aNog, primary screen, biochemical, biotinylated probe, 635/667 nm fluorescence (AID 1115); settings: higher = more signal;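 also: probe is biotinylated aNog protein used at 0.15 µg/mL for 1 h at 4 C; z-score combines 667 nm fluorescence of each spot with its signal to noise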
# [9] = target: Torsin-1A-interacting protein 1 (Homo sapiens) (UniProt Q5JTV8); experiment: LAP1 binders from COS7 cell lysate, primary screen, small-molecule microarray, 635/667 nm fluorescence (AID 1116); settings: COS7-hLAP1 lysate binding, 635 nm fluorescence, higher = more signal
# [10] = target: Alpha-bungarotoxin (Bungarus multicinctus) (UniProt P60615); experiment: alpha-bungarotoxin binders on microarray, profiling panel, artefact control for SMM control protein annotation, biochemical, small-molecule microarray, Alexa647 label, 635/667 nm fluorescence (AID 1117); settings: alpha-BTX-A647 binding fluorescence, higher = more signal
# Albumin (Bos taurus) = Albumin (Bos taurus) (UniProt P02769); experiment: bovine serum albumin binders on microarray, profiling panel, artefact control for SMM control protein annotation, biochemical, small-molecule microarray, Alexa647 label, 635/667 nm fluorescence (AID 1118); settings: BSA-A647 binding, fluorescence 635 nm, higher = more signal;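 also: score merges 667 nm emission intensity and signal-to-noise per printed compound spot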
# [11] = small-molecule microarray binders of probe aXIP, primary screen, biochemical, NeuroSMM set, 635/667 nm fluorescence (AID 1119); settings: higher = more signal, called active from +8 up or from −8 down;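 also: probe is the protein aXip251-270 applied at 1 µg/mL to compound-printed slides; binding of probe to printed compounds measured as 667 nm fluorescence plus signal to noise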
# [12] = small-molecule binders of probe aNOTCH3, primary screen, biochemical, small-molecule microarray, 635/667 nm fluorescence (AID 1120); settings: higher = more signal;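 also: probe is a biotin-tagged antibody raised against NOTCH3 rather than NOTCH3 protein; score merges spot fluorescence near 667 nm with spot signal to noise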
# [13] = small-molecule binders of probe aNOTCH2, primary screen, biochemical, small-molecule microarray, 635/667 nm fluorescence (AID 1121); settings: higher = more signal;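 also: score merges feature fluorescence read at 667 nm with its signal to noise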
# [14] = target: Carbonic anhydrase 2 (Homo sapiens) (UniProt P00918); experiment: CAII small-molecule binders, profiling panel, biochemical, small-molecule microarray, Alexa647-labelled CAII (AID 1122); settings: CAII-A647 binding fluorescence, higher = more signal
# [15] = COS7 lysate on small-molecule microarray, probe aHis, 635 nm (AID 1123); settings: COS7 cell lysate, fluorescence, higher = more signal;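 also: z-score combines 667nm fluorescence intensity with signal-to-noise per printed compound spot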
# [16] = compound binding in COS7 lysate, probe aLAP1, primary screen, cell lysate, small-molecule microarray (AID 1124); settings: probe aLAP1, fluorescence, higher = more signal;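 also: lysate comes from COS7 cells expressing LAP1 and is applied at 0.3 µg/mL; score merges spot fluorescence near 667 nm with signal-to-noise over triplicate slides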
# Sam68 (KHDRBS1) = experiment: Sam68 small-molecule binders, primary screen, biochemical, small-molecule microarray, 635 nm fluorescence (AID 1125); settings: small-molecule microarray binding, higher = more signal;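 also: score merges 667 nm channel intensity with signal to noise over triplicate slides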
# [17] = system: Chordin-like protein 2 (CHRDL2); experiment: CHRDL2 small-molecule binders, primary screen, biochemical, small-molecule microarray, 635 nm fluorescence (AID 1126); settings: small-molecule microarray binding, fluorescence 635 nm; higher = more signal;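 also: printed compound slides probed with Chrdl2 protein at 4 µg/mL for 1 h at 4 C; score merges 667 nm emission intensity with signal to noise over three replicate slides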
# [18] = target: Concanavalin-A (Canavalia ensiformis) (UniProt P02866); experiment: ConA small-molecule binders, primary screen, artefact control for SMM control protein annotation, biochemical, small-molecule microarray, Alexa647 label, 635 nm (AID 1127); settings: ConA-A647 binding fluorescence, higher = more signal;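 also: z combines 667 nm emission intensity with signal-to-noise across three replicate slides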
# Concanavalin-A (Canavalia ensiformis), sequence (P02866 whole entry, looked up): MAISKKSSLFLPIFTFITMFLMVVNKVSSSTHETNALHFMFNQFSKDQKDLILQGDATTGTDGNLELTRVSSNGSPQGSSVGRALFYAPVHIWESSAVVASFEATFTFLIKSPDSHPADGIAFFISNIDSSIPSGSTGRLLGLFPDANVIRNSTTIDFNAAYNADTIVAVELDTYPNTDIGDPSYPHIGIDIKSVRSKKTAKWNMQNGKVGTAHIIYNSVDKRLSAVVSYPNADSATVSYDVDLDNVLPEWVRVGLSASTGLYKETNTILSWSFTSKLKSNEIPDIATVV
# Albumin (Bos taurus), sequence (P02769 whole entry, looked up): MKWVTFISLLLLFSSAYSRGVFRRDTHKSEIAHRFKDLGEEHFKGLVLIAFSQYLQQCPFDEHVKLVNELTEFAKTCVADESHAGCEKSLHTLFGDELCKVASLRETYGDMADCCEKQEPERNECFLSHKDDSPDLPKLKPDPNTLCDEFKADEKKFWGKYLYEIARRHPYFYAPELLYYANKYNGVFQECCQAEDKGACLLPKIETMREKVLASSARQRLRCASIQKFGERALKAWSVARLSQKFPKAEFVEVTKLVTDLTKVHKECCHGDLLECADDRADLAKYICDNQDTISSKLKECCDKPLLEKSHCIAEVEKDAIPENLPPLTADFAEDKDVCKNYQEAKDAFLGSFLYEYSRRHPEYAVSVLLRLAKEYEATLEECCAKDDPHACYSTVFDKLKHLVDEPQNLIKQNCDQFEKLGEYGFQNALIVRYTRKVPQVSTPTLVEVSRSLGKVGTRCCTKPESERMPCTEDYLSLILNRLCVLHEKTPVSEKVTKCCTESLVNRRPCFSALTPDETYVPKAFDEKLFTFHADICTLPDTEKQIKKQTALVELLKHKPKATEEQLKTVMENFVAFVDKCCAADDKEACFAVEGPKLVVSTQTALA
# Torsin-1A-interacting protein 1 (Homo sapiens), sequence (Q5JTV8 whole entry, looked up): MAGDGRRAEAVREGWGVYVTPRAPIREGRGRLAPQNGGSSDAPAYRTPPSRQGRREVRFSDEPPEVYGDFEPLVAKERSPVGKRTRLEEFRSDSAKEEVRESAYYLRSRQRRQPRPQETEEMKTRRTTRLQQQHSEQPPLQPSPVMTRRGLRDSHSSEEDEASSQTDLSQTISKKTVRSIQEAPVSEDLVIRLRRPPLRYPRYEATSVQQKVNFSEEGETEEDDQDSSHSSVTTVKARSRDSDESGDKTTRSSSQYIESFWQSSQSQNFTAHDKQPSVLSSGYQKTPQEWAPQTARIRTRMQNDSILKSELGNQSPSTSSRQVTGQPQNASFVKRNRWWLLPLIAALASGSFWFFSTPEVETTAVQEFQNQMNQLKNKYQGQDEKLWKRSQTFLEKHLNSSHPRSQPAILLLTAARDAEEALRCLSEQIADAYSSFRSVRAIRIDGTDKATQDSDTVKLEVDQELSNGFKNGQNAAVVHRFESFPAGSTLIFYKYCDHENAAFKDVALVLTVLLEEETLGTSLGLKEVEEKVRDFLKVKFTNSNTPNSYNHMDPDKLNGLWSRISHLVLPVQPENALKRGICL
# Left-right determination factor 2 (Homo sapiens), sequence (O00292 whole entry, looked up): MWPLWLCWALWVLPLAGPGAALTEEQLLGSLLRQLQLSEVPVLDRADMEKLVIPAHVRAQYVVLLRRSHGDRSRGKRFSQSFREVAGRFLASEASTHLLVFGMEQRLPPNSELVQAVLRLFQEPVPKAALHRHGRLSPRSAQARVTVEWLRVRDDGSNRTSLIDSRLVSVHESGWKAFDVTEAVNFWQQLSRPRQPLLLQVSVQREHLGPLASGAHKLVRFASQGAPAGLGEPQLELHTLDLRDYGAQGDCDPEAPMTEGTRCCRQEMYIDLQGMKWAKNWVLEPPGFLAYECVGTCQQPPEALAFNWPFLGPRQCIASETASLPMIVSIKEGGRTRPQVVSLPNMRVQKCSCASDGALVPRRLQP
# Alpha-bungarotoxin (Bungarus multicinctus), sequence (P60615 whole entry, looked up): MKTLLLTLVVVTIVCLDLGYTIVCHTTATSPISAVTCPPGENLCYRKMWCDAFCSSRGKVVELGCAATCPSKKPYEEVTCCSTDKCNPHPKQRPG
Structure (SMILES),composite z-score [1],z-score [2],composite z-score [3],composite z-score [4],composite z-score [5],composite z-score [6],composite z-score [7],composite z-score [8],composite z-score [9],composite z-score [10],composite z-score (Albumin (Bos taurus)),composite Z-score [11],composite z-score [12],composite z-score [13],composite z-score [14],composite z-score [15],composite z-score [16],composite z-score (Sam68 (KHDRBS1)),composite z-score [17],composite z-score [18]
COCCOC(=O)N1C(=O)[C@@]2(c3cc(C#CCNC(N)=O)ccc31)[C@H](C(=O)N1CCc3cc(OC)c(OC)cc3C1)[C@H]1C(=O)O[C@H](c3ccccc3)[C@H](c3ccccc3)N1[C@@H]2c1ccccc1OCCO,0.843,-1.03,0.76,1.29,0.582,-0.0786,-0.305,0.39,1.03,1.85,0.577,-0.0476 (inactive),0.123,-0.126,0.577,1.33,0.383,1.29,0.855,0.794
[N-]=[N+]=Nc1ccccc1[C@H]1OC(c2ccc(OCCCO)cc2)=N[C@@]1(CCS(=O)(=O)c1ccccc1)C(=O)NCCN1CCOCC1,1.4,0.517,-0.354,0.757,-0.368,0.0246,0.315,1.03,0.936,0.755,0.189,-0.363 (inactive),0.189,0.069,0.449,1.72,0.503,1.31,0.577,0.923
COC(=O)c1ccc([C@H](NC(=O)c2ccco2)[C@]2(C)C[C@H]2C2CCCCC2)cc1,-0.0855,-0.978,-1.6,1.51,1.39,-0.096,0.142,1.46,-0.101,0.351,0.678,0.0201 (inactive),0.0179,-0.0391,-0.227,1.43,-0.164,-0.552,-1.17,0.208
O=C1N(Cc2ccccc2)Cc2ccccc2[C@@H]2OC(c3ccc(OCCCO)cc3)=N[C@]12CCS(=O)(=O)c1ccccc1,1.4,-1.84,0.347,0.729,0.264,-0.0758,0.265,-0.319,-0.0362,1.37,-0.0561,1.52 (inactive),0.0876,0.0607,0.484,2.23,0.0984,1.25,0.068,0.888
O=C1O[C@H](c2ccccc2)[C@H](c2ccccc2)N2[C@H]1[C@@H](C(=O)Nc1nc3ccccc3s1)[C@]1(C(=O)Nc3ccc(C#CCCO)cc31)[C@H]2c1ccc(O)cc1,1.4,-0.829,0.691,0.628,-0.0808,-0.0519,-0.0035,-0.28,0.799,0.369,0.497,-0.0959 (inactive),0.199,-0.156,0.5,1.75,0.278,1.02,0.172,1.16
O=C1O[C@@H](c2ccccc2)[C@@H](c2ccccc2)N2[C@@H](c3ccccc3OCCO)[C@]3(C(=O)Nc4ccc(C#CCCO)cc43)[C@@H](C(=O)N3CCCCCCC3)[C@H]12,1.51,-1.74,1.82,3.18,1.89,1.64,3.42,3.79,5.67,4.61,0.366,10.6 (active),2.26,1.23,0.972,5.27,1.6,1.3,1.72,1.2
[N-]=[N+]=NCc1ccccc1C[C@@]1(C(=O)N2CCOCC2)N=C(c2ccc(OCCCO)cc2)O[C@@H]1c1ccccc1,1.45,-3.27,0.285,1.83,0.997,0.0597,0.412,-0.549,2.09,0.916,0.851,0.879 (inactive),0.056,0.0012,0.617,2.92,0.491,1.11,-0.577,1.08
COC(=O)[C@@]1(Cc2ccccc2)[C@@H]2C(=CC(=O)[C@H]2CC(=O)C(=O)N(C)C)CN1C(=O)c1ccccc1,0.883,-2.36,0.25,1.31,0.477,0.188,0.21,1.46,0.275,0.409,0.93,-0.0478 (inactive),0.462,0.23,0.808,2.61,0.931,1.2,-0.202,1.08
CN(C)CCCCNC(=O)[C@@H]1C[C@@H]2C(=O)N[C@@H](Cc3ccccc3)C(=O)N2[C@@H]1c1cccc(OCCO)c1,1.34,4.01,1.24,-0.349,-0.125,-0.127,0.0952,-0.0721,0.0715,0.612,-0.0493,1.1 (inactive),-0.239,-0.153,0.74,2.59,1.11,1.06,1.08,1.07
C=CCC(OC(C)=O)[C@@H]1[C@@H](N(Cc2cc3ccccc3o2)C(=O)c2ccc(C)cc2)c2cc(OCCCO)ccc2N1C(=O)Cc1ccc(OC)cc1 (stereo not given in full),-0.098,-0.169,-0.0667,-0.254,-0.583,0.0317,0.136,-0.318,-0.0471,0.203,-0.204,0.264 (inactive),-0.176,-0.0811,-0.119,0.59,0.128,0.0262,0.172,0.217
O=C(CS)NCCCCCCNC(=O)[C@H]1C[C@H]2C(=O)N[C@@H](Cc3ccccc3)C(=O)N2[C@H]1c1ccc(O)cc1,1.39,-0.53,0.656,-0.123,-0.426,-0.1,-0.339,-0.493,0.0397,0.329,-0.242,0.578 (inactive),-0.423,-0.0924,0.557,2.18,0.871,1.18,0.757,1.1

# From PubChem BioAssay
